Laboratory results reported in PubChem BioAssay (NCI).
This is part of a sample that, as a whole, favours compounds with a hit. Of some 79,000 tested, about 15% had one in any assay. Calls of active or inactive are those of the source. Cut-off read from the data, not from the text of the source: active = growth inhibition above about 70%; inactive = the rest. Where a SMILES comes first, the peptide text is derived from it. The star is where a group is joined. Cbz = O=C(OCc1ccccc1)*

assay: NCI Yeast Anticancer Drug Screen. Data for the rad50 strain (AID 155);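 note: 0% = growth of vehicle-only cultures of the same strain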; details: S. cerevisiae rad50 strain growth inhibition; at 50.0 µM; stronger effect = higher value
Outline: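 Readout: growth inhibition relative to vehicle-treated cultures. Compound exposure was carried out in a genetically defined yeast strain deficient in DNA damage repair.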

| SMILES | growth inhibition |
| --- | --- |
| O=C1c2ccccc2Cc2ccccc21 | 3.5% (inactive) |
| O=[N+]([O-])C(C(Cl)=C(Cl)Cl)=C(N1CCCCC1)N1CCCCC1 | -48.2% (inactive) |
| CC1(C)C=Cc2c(cc(O)c3c(=O)c4cc(Cl)ccc4[nH]c23)O1 | -14.2% (inactive) |
| CC(O)(C(=O)O)C(NC(=O)c1ccccc1)C(=O)O (stereo unspecified) | 12.2% (inactive) |
| CC(C)COC(=O)c1cc(O)[nH]c(=O)c1 | -19.6% (inactive) |
| CCOC(=O)CCC(NC(=O)C(CCC(=O)O)NC(=O)OCc1ccccc1)C(=O)OCC (stereo not drawn) (Cbz-Glu-Glu(OEt)-OEt; configuration not given here) | 26.4% (inactive) |
| NC(C(=O)O)C1C=CCCC1 (stereo unspecified) | -25.4% (inactive) |
| CC1(C)OC(=O)ON(Cc2ccccc2)C1=O | -4.45% (inactive) |
| CCOC(=O)C1=C(C(=O)c2ccc(OC)cc2)C(c2ccc(OC)c(OC)c2)C(C(=O)c2ccc(OC)cc2)=C(C(=O)OCC)N1 | -44.4% (inactive) |
| CN1CCc2sccc2C(c2ccccc2)O1 (stereo unspecified) | 0.75% (inactive) |
| COc1ccc(N2C(=O)/C(=C\c3ccc(N(CCC#N)CCC#N)cc3)N=C2COc2ccccc2)cc1 | 0.8% (inactive) |
| CCCC(C)C1(CC)NC(C)(C)CC(C)O1 (stereo unspecified) | 2.75% (inactive) |
| CC(C)COP(C)(=O)C(N)(C(F)(F)F)C(F)(F)F (stereo unspecified) | 10.9% (inactive) |
| N#CC1C(=O)NC(=O)C(C#N)C12CCCC2 (stereo unspecified) | -3.65% (inactive) |
| O=c1oc2ccccc2c(O)c1[N+](=O)[O-] | 10.6% (inactive) |
| O=C1O[C@@H]2C3COC(O)[C@](O)(O3)[C@@H]2/C1=C\c1ccc(O)cc1 (stereo partly specified) | 20.1% (inactive) |
